# Bioassay records as filed in PubChem.
# This is a sample that favours compounds with a hit; in the whole collection about 3.4% have one here.
# NF-kB neuron act: NF-kB expression increase, human neuronal cells. NF-kB reporter expression; stronger effect = higher value. fold change at 12.5 µM. 190,000 compounds, 1.6% hits. AID 1239; in the data active means fold change above about 3.3
# hgDAF-12 ag: agonists of H. glycines DAF-12 nuclear receptor; HEK293 GAL4-hgDAF12 UAS-luciferase reporter, agonist luminescence; normalized to butyrate control; activation, % at 6.8 µM; 370,000 compounds, 1.8% hits;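 active means activation above a cutoff set at the mean of all screened compounds plus 3 SD, cut at about 10% in these data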;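 further: 0% = DMSO wells and 100% = sodium butyrate wells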
# ssDAF12 agonist: S. stercoralis DAF-12 activation, primary screen. HEK293 ssDAF-12/GRIP1 lit1-tk-luc reporter, luminescence; % of 3 µM dafachronic acid response. activation, % at 6.8 µM. 370,000 compounds, 1% hits. AID 652126;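 active means activation above the mean over all tested compounds plus 3 SD, cut at about 0.9% in these data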;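 further: 0% = DMSO-only wells and 100% = 3 µM delta7-dafachronic acid wells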
# hcDAF-12 act: activates DAF-12 receptor from parasite H. contortus; HEK293 hcDAF-12 lit1-tk-luc reporter, luminescence; 0% DMSO, 100% Δ7-dafachronic acid; activation, % at 6.8 µM; 370,000 compounds, 1.4% hits;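 active means activation above the mean of all tested compounds plus 3 SD, cut at about 5.5% in these data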;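 further: 100% = response to 3 µM Δ7-dafachronic acid high control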
# APP 5'UTR act: activates APP 5'UTR luciferase reporter | SH-SY5Y APP 5'UTR luciferase reporter, luminescence; zero percent = DMSO vehicle wells | activation, % at 2 µM | 190,000 compounds, 1% hits | AID 1276;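 active means activation above a set limit, based on mean plus 3 SD of controls, cut at about 140% in these data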
# hgDAF12 conf: hgDAF-12 agonism, confirmation assay | shares compounds with hgDAF-12 ag | HEK293 GAL4-hgDAF12 luciferase reporter, agonist mode; percent of butyrate response | activation, % at 6.8 µM | 3,300 compounds, 80% hits | AID 743050;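 active means mean activation over triplicate wells above the hit cutoff derived from the earlier primary screen, cut at about 11% in these data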;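 further: 0% = DMSO low control and 100% = 2 mM sodium butyrate high control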
# LXRb DAF12 ctr: counter-screen for DAF-12 agonists: agonists of human LXR-beta | activation, % at 6.8 µM | shares compounds with hgDAF-12 ag | HEK293 Gal4-LXR luciferase reporter, 24 h | 3,300 tested, under 10 active;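 active means mean activation of the triplicate above a set limit carried over from the primary screen, none filed active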
# Target sequence (P55055 whole entry, looked up, the tested form may be a part): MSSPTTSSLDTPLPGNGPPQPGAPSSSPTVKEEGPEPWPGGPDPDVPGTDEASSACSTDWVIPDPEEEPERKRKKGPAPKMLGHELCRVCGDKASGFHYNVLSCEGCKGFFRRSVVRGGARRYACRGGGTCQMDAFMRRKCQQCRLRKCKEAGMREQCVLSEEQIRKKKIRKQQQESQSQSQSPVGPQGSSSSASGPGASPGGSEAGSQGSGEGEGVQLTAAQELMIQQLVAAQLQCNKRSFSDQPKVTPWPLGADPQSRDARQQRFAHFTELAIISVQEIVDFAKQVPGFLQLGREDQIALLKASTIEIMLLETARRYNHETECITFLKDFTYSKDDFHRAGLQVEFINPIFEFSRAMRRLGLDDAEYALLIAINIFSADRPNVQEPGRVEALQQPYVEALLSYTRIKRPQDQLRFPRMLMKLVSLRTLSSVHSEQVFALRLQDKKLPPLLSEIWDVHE
# The depositor's hits bear a star; x = no result shown.
SMILES,NF-kB neuron act,hgDAF-12 ag,ssDAF12 agonist,hcDAF-12 act,APP 5'UTR act,hgDAF12 conf,LXRb DAF12 ctr
CCCNC(=O)c1oc2ccc3c(c2c1C)C(=O)CC(C)(C)O3,5.1*,16*,0,3,190*,13*,1
CNc1cccc(-c2cccc(O)c2)n1,x,17*,-1,0,x,9,0
Cc1nc(N)sc1-c1csc(Nc2ccccn2)n1,1,0,0,4,72,x,x
O=C(Nc1cccc(C(F)(F)F)c1)OC1CCC12CCC(c1ccccc1)CC2 (configuration not stated),x,1,-1,4,x,x,x
C=CCN1C(C(=O)OC)CN(Cc2cn(Cc3ccc(OC)cc3)nn2)CCS1(=O)=O (configuration not stated),x,-5,-2,-2,x,x,x
COCc1cn(-c2cccc(-c3noc4c3C(=O)N(CC(=O)N3CCOCC3)CC4)c2)nn1,x,4,0,-1,x,x,x
C[C@H]1Cn2nnc(-c3ccccc3)c2Cn2c3ccccc3c(=O)n21,x,1,-1,-1,x,x,x
O=C(CC1CCCCC1)Nc1nc2ccccc2s1,3,14*,-1,4,133,17*,1
COc1cc(OC)cc(C(=O)/C=C2\Sc3ccccc3N2C)c1,1.8,4,-1,-1,44,x,x
CC(=O)c1cnn(-c2ccccc2)c1C,0.96,0,-1,0,-3,x,x
COc1ccc(C2(C)NC(=O)N(CC(=O)Nc3ccc(-c4nc5ccc(C)cc5s4)cc3)C2=O)cc1 (configuration not stated),x,19*,0,2,171*,11*,0
CCOC(=O)c1cnc(SCCc2ccccc2)nc1N,6.9*,16*,1.4*,5,190*,20*,1
COc1ccccc1C(=O)Nc1ccccn1,2.7,14*,-1,4,51,13*,0
O=C(Nc1nc2ccccc2s1)NC1CCCCC1,9.2*,18*,0,6.1*,144*,19*,1
CC(C)(C)Cc1c(-c2ccc(Br)cc2)nc2ccc(Br)cn12,x,2,-1,0,x,x,x
CC(=O)c1cccc(NC(=O)Nc2ccc3c(c2)OCO3)c1,x,14*,0,1,x,14*,0
CCn1c(Cc2ccc(OC)cc2)nnc1SCC(=O)NC1CC1,x,4,-1,-1,x,x,x
C/C(=N\NC(=O)c1ccccn1)c1ccc(Cl)cc1,x,9,0,5,x,x,x
COc1ccc(N2C(=O)c3ccccc3NC23CCCC3)cc1,1.6,14*,0,4,93,9,0
CCOC(=O)/C=C/c1cccc(C)c1O,x,14*,0,1,x,12*,0
CN(C)c1oc(-c2ccccc2)nc1C#N,1.2,1,-1,-1,-7,x,x
Cc1cc(O)c(-c2cc(C(=O)Nc3cccnc3)[nH]n2)cc1C,x,20*,1,6.3*,x,16*,1
CCOC(=O)c1sc(NC(=S)NC(=O)c2ccccc2)nc1C,2,16*,0,5.9*,86,12*,0
O=C(CSc1nnc(NC2CCCCC2)s1)Nc1ccc2c(c1)C(=O)c1ccccc1C2=O,1.2,14*,0,4,86,14*,0
C/C(=N/NC(=O)c1ccccc1)c1ccc(NC(=O)C(F)(F)F)cc1,1.3,14*,0,4,52,5,0
NC(=O)c1ccccc1N/C=C/C(=O)c1ccccc1,5.5*,13*,0,5,132,16*,1
CC(C)c1ccc(NC(=O)CSc2nnc(-c3ccco3)n2C)cc1,x,-4,-1,-3,x,x,x
CN(C)c1ccc(NC(=S)OC2CCC23CCC(c2ccccc2)CC3)cc1 (configuration not stated),x,0,-2,-1,x,x,x
